Values joined by “and” are separate entries in the source; they are usually repeats but may differ in a detail not shown here. Identical values can stand only once. Records with an inconclusive call do not appear. More than one record can exist for a structure, and the calls need not agree. Active and inactive are the calls of the source. Rule for the calls, unless noted: active = hit-call score of the fitted dose curve at least 0.9, where 1 is the maximum; inactive = score below 0.9.

Read-out in assay [1]: Monokine induced gamma interferon (MIG), CXCL9 (gene 4283)
Kind of assay: BSK_3C_MIG: BioMAP Diversity Plus: 3C Assay for Monokine induced gamma interferon (MIG) Biomarker Activity (AID 2283021).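 For AC50: MIG protein level measured by immunoassay in the treated endothelial cultures.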 As to conditions: primary human endothelial cells (HUVEC); actives raise or lower the signal. In short, it runs like this: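 HUVEC primary endothelial cultures dosed with chemical; MIG quantified by ELISA at 24 h. Data fitted bidirectionally against DMSO control, with parallel SRB total-protein staining for cytotoxicity.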

In assay [2] the target is human Vitamin D Receptor (VDR), VDR (gene 7421) (UniProt P11473). The assay can be described thus: ATG_VDR_TRANS: Attagene TRANS-FACTORIAL HepG2 Assay for human Vitamin D Receptor (VDR) (AID 2283022; active = hit-call score of the fitted dose curve at least 0.9, where 1 is the maximum). The gist of the method:
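HepG2 cells were transiently transfected with GAL4-UAS reporter units and a chimeric VDR-Gal4 construct, then dosed for 24 hours. Reporter mRNA was quantified by RT-PCR, fluorescent labeling, HpaI digestion and capillary electrophoresis; gain of signal analysed vs DMSO.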

Assay [3] is described as follows: BSK_3C_SRB: Viability Assessment in the BioMAP Diversity Plus: 3C Assay (AID 2283023).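 Note: fitted both ways against DMSO so a hit may be signal rise or drop.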 As to conditions: primary human endothelial cells (HUVEC). The gist of the method: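 Human umbilical vein endothelial cells in the 3C system, treated 24 h. Total protein measured by 0.1% sulforhodamine B staining after 10% TCA fixation, read at 560 nm; bidirectional fit versus DMSO.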

Read-out in assay [4]: Matrix Metallopeptidase 1 (MMP1), MMP1 (gene 4312)
The assay can be described thus: BSK_BE3C_MMP1: BioMAP Diversity Plus: BE3C Assay for Matrix Metallopeptidase 1 (MMP1) Biomarker Activity (AID 2283024). Particulars: primary human bronchial epithelial cells; actives raise or lower the signal. The gist of the method:
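Human primary bronchial epithelial cells (BE3C system) dosed for 24 h; MMP-1 quantified by ELISA. Bidirectional fit against DMSO; cytotoxicity tracked in parallel cultures by SRB total-protein staining.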

The nature of assay [5]: BSK_3C_Vis: BioMAP Diversity Plus: 3C Assay for Morphology Visualization (AID 2283025).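 For AC50: light microscopy image of cell morphology used as background control.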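 Note: fitted both ways so gain or loss versus DMSO counts.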 As to conditions: primary human endothelial cells (HUVEC). The gist of the method: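 Human umbilical vein endothelial cell morphology was inspected by light microscopy 24 h after chemical dosing; scored bidirectionally relative to DMSO.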
Read-out in assay [6]: Pselectin, SELP (gene 6403)
The assay can be described thus: BSK_4H_Pselectin: BioMAP Diversity Plus: 4H Assay for Pselectin Biomarker Activity (AID 2283026). As to conditions: primary human endothelial cells (HUVEC); actives raise or lower the signal. In short, it runs like this: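 Primary human umbilical vein endothelial cells were treated 24 h, and cell-surface P-selectin was then quantified by ELISA. Bidirectional fit versus DMSO; cytotoxicity checked in parallel cultures by SRB total-protein staining.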

Assay [7] is described as follows: BSK_4H_SRB: Viability Assessment in the BioMAP Diversity Plus: 4H Assay (AID 2283027).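 For AC50: curves fitted both ways versus DMSO so AC50 may be loss or gain.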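 Note: cells exposed to compound for 24 h before staining.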 Particulars: primary human endothelial cells (HUVEC). In short, it runs like this: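 Human umbilical vein endothelial cells, 24 h after chemical dosing; total protein measured by 0.1% sulforhodamine B staining after 10% TCA fixation, read at 560 nm. Bidirectional fitting against DMSO.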

Assay [8] can be described thus: BSK_BE3C_SRB: Viability Assessment in the BioMAP Diversity Plus: BE3C Assay (AID 2283028).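 For AC50: fitted both ways so AC50 may mark signal gain or loss versus DMSO.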 Particulars: primary human bronchial epithelial cells. The gist of the method:
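Human bronchial epithelial primary cells in confluent culture, 24 h after chemical dosing; total protein by 0.1% SRB staining after 10% TCA fixation, read at 560 nm. Bidirectional fitting versus DMSO baseline.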

Read-out in assay [9]: Urokinase-type plasminogen activator receptor (uPAR), PLAUR (gene 5329)
The assay can be described thus: BSK_4H_uPAR: BioMAP Diversity Plus: 4H Assay for Urokinase-type plasminogen activator receptor (uPAR) Biomarker Activity (AID 2283030). Particulars: primary human endothelial cells (HUVEC); actives raise or lower the signal. The gist of the method: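 Human umbilical vein endothelial cells in the 4H system, 24 h after chemical dosing. Cell-surface uPAR measured by ELISA, fitted in both directions versus DMSO; cytotoxicity checked by SRB total protein in parallel cultures.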

Read-out in assay [10]: Thrombomodulin, THBD (gene 7056)
The assay can be described thus: BSK_3C_Thrombomodulin: BioMAP Diversity Plus: 3C Assay for Thrombomodulin Biomarker Activity (AID 2283029). As to conditions: primary human endothelial cells (HUVEC); actives raise or lower the signal. In short, it runs like this: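 Human umbilical vein endothelial cells were exposed to chemicals for 24 h; cell-surface thrombomodulin quantified by ELISA, with bidirectional fitting against DMSO baseline.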

Sequence of human Vitamin D Receptor (VDR), VDR (gene 7421) (P11473 whole entry, looked up, the tested form may be a part): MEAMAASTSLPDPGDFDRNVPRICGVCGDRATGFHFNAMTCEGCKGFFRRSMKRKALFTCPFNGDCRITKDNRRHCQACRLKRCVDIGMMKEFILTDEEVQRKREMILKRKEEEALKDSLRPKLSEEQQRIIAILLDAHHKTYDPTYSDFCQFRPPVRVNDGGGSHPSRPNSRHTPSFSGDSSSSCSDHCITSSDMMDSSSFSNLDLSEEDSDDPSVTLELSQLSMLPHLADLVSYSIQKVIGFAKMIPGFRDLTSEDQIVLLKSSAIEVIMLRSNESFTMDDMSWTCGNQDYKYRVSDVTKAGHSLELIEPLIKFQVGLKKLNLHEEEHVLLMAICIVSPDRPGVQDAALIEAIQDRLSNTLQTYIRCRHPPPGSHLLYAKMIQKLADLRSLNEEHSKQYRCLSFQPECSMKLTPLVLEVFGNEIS

By AC50 is commonly meant the concentration at which the activity in the assay is half-maximal. As to `CC1(C)C(C=C(Cl)Cl)C1C(=O)OC(C#N)c1ccc(F)c(Oc2ccccc2)c1` (stereo not drawn), the result in assay [1], in assay [2], in assay [4], in [6], in [7] and in assay [8] was inactive. Moreover, the outcome in [9] was inactive. Besides, the values for the half-maximal activity concentration (AC50) in assay [3] and in [5] were 8.15 µM (active) and 9.8 µM (active), respectively.

As to `O=S(=O)(O)C(F)(F)C(F)(F)C(F)(F)C(F)(F)C(F)(F)C(F)(F)C(F)(F)C(F)(F)F`, the result in [1], in assay [2], in assay [3], in [4], in assay [5] and in assay [6] was inactive. Moreover, the result in assay [7], in assay [8] and in [9] was inactive. The half-maximal activity concentration (AC50) in assay [3] was 31.5 µM (active) and 30.8 µM (active) and 26.7 µM (active); in assay [5], 37.7 µM (active) and 13.7 µM (active); in assay [6], 12.2 µM (active) and 3.81 µM (active); in [8] it was 19.8 µM (active) [middle of 7 runs]; in assay [9], 463 nM (active) and 14.2 µM (active).

Consider `COP(=S)(OC)Oc1ccc([N+](=O)[O-])cc1`, for which the result in [1], in assay [2], in assay [4], in [6], in assay [8] and in assay [10] was inactive. Further, the result in [9] was inactive. The AC50 in assay [3] is 23 µM (active); in assay [5] it was 14.4 µM (active); in assay [7] it was 5.97 µM (active).

Regarding `CCS(=O)(=O)c1cccnc1S(=O)(=O)NC(=O)Nc1nc(OC)cc(OC)n1`, the outcome in assay [1], in [2], in assay [3], in [4], in assay [5] and in assay [6] was inactive. Moreover, the outcome in [7], in [8] and in assay [9] was inactive.

Take `COC(=O)c1ccccc1S(=O)(=O)NC(=O)Nc1nc(C)nc(OC)n1`: the result in [1], in assay [2], in assay [3], in assay [4], in assay [5] and in assay [6] was inactive. The outcome in assay [7], in assay [8] and in assay [9] was inactive.

Regarding `Clc1ccccc1-c1nnc(-c2ccccc2Cl)nn1`, the result in assay [1], in assay [2], in assay [3], in assay [4], in [5] and in [6] was inactive. Moreover, the result in assay [7], in [8] and in [9] was inactive.

`N#Cc1c(Cl)c(Cl)c(Cl)c(C#N)c1Cl`: the concentration at half-maximal activity (AC50) in [1] was 2.06 µM (active); in [3] it was 2.14 µM (active); in assay [4] it was 4.1 µM (active); in assay [5], 0.468 µM (active); in assay [6] it was 911 nM (active); in assay [7], 1.96 µM (active). For the same compound, the results for the AC50 in [8] and in assay [9] were 1.72 µM (active) and 1.81 µM (active), respectively. Also, in [2], the compound was classed as inactive.

With `O=C(O)COc1ccc(Cl)cc1Cl`, the outcome in [1], in assay [2], in assay [3], in [4], in assay [5] and in [6] was inactive. In addition, the outcome in assay [7], in [8] and in assay [9] was inactive.

In the case of `O=C1c2ccccc2C(=O)N1SC(Cl)(Cl)Cl`, the outcome in assay [1], in assay [2], in assay [3], in [5], in assay [6] and in assay [7] was inactive. Moreover, the outcome in assay [9] was inactive. Moreover, the AC50 in assay [4] was 34.9 µM (active); in assay [8], 31.8 µM (active).

As to `Oc1cc(Cl)ccc1Oc1ccc(Cl)cc1Cl`, the AC50 is 32.6 µM (active) [middle of 4 runs] in assay [1]; 10.8 µM (active) [middle of 4 runs] in assay [3]; 32.6 µM (active) [middle of 4 runs] in assay [4]; 12.6 µM (active) [middle of 4 runs] in assay [5]; 12.3 µM (active) [middle of 4 runs] in assay [6]; 20.4 µM (active) and 17.8 µM (active) and 20.9 µM (active) in assay [7]. For the same compound, the results for the AC50 in assay [8] and in assay [9] were 31.4 µM (active) [middle of 4 runs] and 14.7 µM (active) [middle of 4 runs], respectively. Also, in assay [2], the outcome was inactive.

Turning to `CC(C)OC(=O)Nc1cccc(Cl)c1`, the result in [1], in assay [2], in [3], in assay [4], in assay [5] and in [6] was inactive. The result in assay [7], in assay [8] and in assay [9] was inactive.

With `O=[N+]([O-])/N=C1\NCCN1Cc1ccc(Cl)nc1`, the outcome in [1], in assay [2], in assay [3], in [4], in [5] and in assay [6] was inactive. The result in assay [7], in assay [8] and in assay [9] was inactive.

On to `OCCOc1ccccc1`, for which the result in assay [1], in [2], in assay [3], in assay [4], in assay [5] and in assay [6] was inactive. The outcome in [7], in [8] and in assay [9] was inactive.

Values taken from PubChem BioAssay (EPA / NIEHS).
